Assay results as given in PubChem BioAssay (NCI).
The panel holds about 83,000 compounds, 20% with a hit somewhere; the sample as a whole holds those more often.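 Note: values are percent growth. 100 is the growth of untreated cells, values between 100 and 0 indicate rising inhibition; between -100 and 0 indicates cell death.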 Activity calls are given as the source filed them. The calls were made as follows: active = growth percent below 10; inactive = the rest.

test system: HL-60(TB) leukemia; experiment: NCI-60 one-dose screen, 48 h (100 = growth as untreated, 0 = no growth, -100 = all killed); conditions: 10 µM unless noted

Row | Compound | growth
1 | COc1cc(C(=O)Nc2cc(O)c(CC=C(C)C)c(O)c2)cc2c1O[C@]1(C)CC[C@@H](O)C(C)(C)[C@H]1C2 | 5.12% (active)
2 | O=C1c2ccccc2-c2c1c1c(NCCCO)nc3ccccc3c1n2Cc1ccccc1 | 48.9% (inactive)
3 | Cc1cc(N2CCOCC2)nc(N(CCNc2ccnc3cc(Cl)ccc23)Cc2ccco2)n1 | -65.1% (active)
4 | NS(=O)(=O)c1ccc(-c2cc(-c3nnc(SCC(=O)Nc4ccc(C(=O)/C=C/c5ccc(Cl)cc5)cc4)n3-c3ccccc3)c3ccccc3n2)cc1 | 92.2% (inactive)
5 | O=C1c2cc3c(cc2-c2c1c1cc(F)c(F)cc1c(=O)n2C[C@H](O)CO)OCO3 | -16.4% (active)
6 | CC1CCc2cc(F)cc3c(=O)c(C(=O)O)cn1c23 (stereo not given) | 107% (inactive)
7 | NNc1ccc(Cl)cc1Cl | 8.29% (active)
8 | O=C1c2cccc(NCCN=Cc3cc(O)ccc3O)c2C(=O)c2c(NCCN=Cc3cc(O)ccc3O)cccc21 | -72.5% (active)
9 | COc1ccc(NC(=O)c2ccc3c(c2)nc(-c2ccc(Cl)cc2)n3-c2cc(C(C)(C)C)[nH]n2)cc1 | 96.8% (inactive)
10 | O=C1NC(=Nc2ccc(Cl)cc2)S/C1=C\c1cn(-c2ccccc2)nc1-c1ccccc1 | 92% (inactive)
11 | CC(C)(c1ccccc1)c1cc(O)c(C(C)(C)c2ccccc2)cc1O | -6.95% (active)
12 | COc1ccc(-c2nn(C(=O)NCCN(C)C)cc2-c2ccncc2)cc1Cl | 10.2% (inactive)
13 | COc1cc(N)c2ncccc2c1SC | 107% (inactive)
14 | Cc1ccc(NC(=O)c2ccc(Nc3ncnc4c3cnn4-c3cccc(F)c3)cc2)cc1 | 90.2% (inactive)
15 | CC(C)COCC(CN(Cc1ccccc1)c1ccccc1)N1CCCC1 (stereo not given) | 82.4% (inactive)
16 | CCCCCCNC(=O)Nc1ccc2cc3ccc(NC(=O)NCCCCCC)cc3nc2c1 | -49% (active)
17 | CN1/C(=C/C=C/c2n(Cc3ccc4ccccc4c3)c(Cl)c(Cl)[n+]2Cc2ccc3ccccc3c2)Oc2ccccc21 | 98.9% (inactive)
18 | C#CCOc1cccc(Nc2c(Cl)c(CCl)nc3ccc(Oc4ccccc4)cc23)c1 | 41.4% (inactive)
19 | O=S(=O)(NCCNc1nccc(-c2c(-c3cccc(O)c3)nc3occn23)n1)c1ccc(Cl)cc1 | 76.4% (inactive)
20 | C=C(C)[C@@H]1CC[C@]2(C(=O)N3CCN(C)CC3)CC[C@]3(C)[C@H](CC[C@@H]4[C@@]5(C)C/C(=C/c6cccnc6)C(=O)C(C)(C)[C@@H]5CC[C@]43C)[C@@H]12 | -4.95% (active)

Row | Compound | growth
21 | CC(C)C1=C[C@@]23CC[C@@H]4[C@](C)(CCC[C@@]4(C)C(=O)N4CCCNCC4)[C@H]2C[C@@H]1[C@H]1C(=O)CCC(=O)[C@H]13 | 100% (inactive)
22 | COc1ccc2c3c(ccc2c1)C(=O)/C(=C\O)CC3 | 75.1% (inactive)
23 | Cc1ccc2c(n1)C(=O)C(Cl)=C(Nc1ccccc1C(C)C)C2=O | -15.3% (active)
24 | CCN(CC)S(=O)(=O)c1ccc(S(=O)(=O)N2CCC[C@@H](C(=O)N3CCN(C(=O)OC(C)(C)C)CC3)C2)cc1 | 70.5% (inactive)
25 | O=C(O)COc1ccc(OCC(=O)O)cc1 | -1.78% (active)
26 | CCn1cc(CNc2ccc(C(=O)Nc3cc4cc(OC)c(OC)cc4c(C)n3)cc2)c(C)n1 | 0.232% (active)
27 | COC(=O)[C@]12CC[C@@H](C)[C@H](C)[C@@H]1C1=CC[C@@H]3[C@@]4(C)C=C(O)C(=O)C(C)=C4CC[C@@]3(C)[C@]1(C)CC2 | 4.09% (active)
28 | Cc1[nH]n(C(=O)c2ccncc2)c(=O)c1N=Nc1ccc(S(=O)(=O)Nc2ccncn2)cc1 | 91.3% (inactive)
29 | O=C(COc1cccc(/C=C2\Oc3ccc4ccccc4c3C2=O)c1)c1ccc(Cl)cc1 | 107% (inactive)
30 | O=c1cc(-c2ccc3c(c2)OCCO3)oc2cc(Cl)ccc12 | 110% (inactive)
31 | C[C@]12CCc3c(ccc4cc(O)ccc34)[C@@H]1C[C@H](O)[C@@H]2O | 132% (inactive)
32 | COc1cc(-c2cc(/C=C3\C(=O)Nc4cc(Cl)ccc43)[nH]n2)cc(OC)c1OC | -34.9% (active)
33 | O=c1[nH]c(=O)n(Cc2ccc(F)cc2)cc1F | 88.7% [50 µM] (inactive)
34 | COc1ccc(-c2nc3sccn3c2-c2ccnc(NCCCNS(=O)(=O)c3ccc(F)cc3)n2)cc1 | -3.74% (active)
35 | CCn1c(SCCc2ccccc2)nnc1-c1nn(-c2ccc(Cl)cc2Cl)c(-c2ccc(Cl)cc2)c1C | 67.8% (inactive)
36 | CN1C(=O)CCC(N2C(=O)c3cccc(NCCOCCOCCNC(=O)c4cc5c(o4)C(=O)c4ccccc4C5=O)c3C2=O)C1=O (stereo not given) | 0.337% (active)
37 | C=CCn1ccc(=O)nc1SC | 96.4% (inactive)
38 | CN1CCN(c2ccc(Nc3ncc(C(N)=O)c(NCCCNC(=O)C4CCC4)n3)cc2)CC1 | -36.3% (active)
39 | O=C(O)CCC(=O)c1ccc(C2CCCCCC2)cc1 | 107% (inactive)
40 | CC1(C)CNC(=O)N1 | 101% (inactive)
